These results are taken from ChEMBL document CHEMBL2218924, “A broad activity screen in support of a chemogenomic map for kinase signalling research and drug discovery” (Biochem J, 2013).

Usually residual activity stands for the signal under treatment as a percentage of the control signal.

Molecules are shown by their SMILES.

Assay [1] has as its target T1, Serine/threonine-protein kinase haspin (Homo sapiens) (UniProt Q8TF76).
T1 sequence (whole entry): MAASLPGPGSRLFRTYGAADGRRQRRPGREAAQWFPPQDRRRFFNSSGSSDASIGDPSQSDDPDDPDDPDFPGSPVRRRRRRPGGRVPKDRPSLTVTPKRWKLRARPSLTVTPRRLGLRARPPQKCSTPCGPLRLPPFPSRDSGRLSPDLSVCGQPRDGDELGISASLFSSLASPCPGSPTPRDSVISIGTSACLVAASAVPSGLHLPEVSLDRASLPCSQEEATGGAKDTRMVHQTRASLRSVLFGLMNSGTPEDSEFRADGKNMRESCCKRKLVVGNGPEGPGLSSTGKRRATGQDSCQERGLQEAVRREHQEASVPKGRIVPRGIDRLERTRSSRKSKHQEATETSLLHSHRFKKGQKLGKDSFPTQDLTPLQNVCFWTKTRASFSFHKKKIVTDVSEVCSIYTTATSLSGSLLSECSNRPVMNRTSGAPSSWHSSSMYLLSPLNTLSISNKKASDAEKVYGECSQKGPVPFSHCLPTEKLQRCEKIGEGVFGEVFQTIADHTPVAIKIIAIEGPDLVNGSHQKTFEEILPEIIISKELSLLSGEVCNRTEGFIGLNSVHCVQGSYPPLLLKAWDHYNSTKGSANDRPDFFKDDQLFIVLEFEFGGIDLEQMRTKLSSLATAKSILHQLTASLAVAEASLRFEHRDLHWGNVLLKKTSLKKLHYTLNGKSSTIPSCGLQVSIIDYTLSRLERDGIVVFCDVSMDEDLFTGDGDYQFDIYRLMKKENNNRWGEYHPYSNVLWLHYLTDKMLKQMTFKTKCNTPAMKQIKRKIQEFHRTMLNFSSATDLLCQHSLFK
The settings on record: at 10 µM.

In assay [2] the target is Tyrosine-protein kinase HCK (Homo sapiens) (UniProt P08631). Particulars: at 1 µM.
For assay [3] the target is unchanged. Particulars: at 10 µM.
For assay [4] the target is unchanged. Particulars: at 1 µM. This is another data set of the same source.
Assay [5] shares this target. The settings on record: at 10 µM. The source holds these as a separate data set.
Assay [6] deals with Insulin-like growth factor 1 receptor (Homo sapiens) (UniProt P08069). The settings on record: at 1 µM.
For assay [7] the target is unchanged. The settings on record: at 10 µM.
Assay [8] has as its target T1, Serine/threonine-protein kinase haspin (Homo sapiens). Particulars: at 1 µM.
In assay [9] the target is T2, Protein kinase C zeta type (Homo sapiens) (UniProt Q05513).
T2 sequence (whole entry): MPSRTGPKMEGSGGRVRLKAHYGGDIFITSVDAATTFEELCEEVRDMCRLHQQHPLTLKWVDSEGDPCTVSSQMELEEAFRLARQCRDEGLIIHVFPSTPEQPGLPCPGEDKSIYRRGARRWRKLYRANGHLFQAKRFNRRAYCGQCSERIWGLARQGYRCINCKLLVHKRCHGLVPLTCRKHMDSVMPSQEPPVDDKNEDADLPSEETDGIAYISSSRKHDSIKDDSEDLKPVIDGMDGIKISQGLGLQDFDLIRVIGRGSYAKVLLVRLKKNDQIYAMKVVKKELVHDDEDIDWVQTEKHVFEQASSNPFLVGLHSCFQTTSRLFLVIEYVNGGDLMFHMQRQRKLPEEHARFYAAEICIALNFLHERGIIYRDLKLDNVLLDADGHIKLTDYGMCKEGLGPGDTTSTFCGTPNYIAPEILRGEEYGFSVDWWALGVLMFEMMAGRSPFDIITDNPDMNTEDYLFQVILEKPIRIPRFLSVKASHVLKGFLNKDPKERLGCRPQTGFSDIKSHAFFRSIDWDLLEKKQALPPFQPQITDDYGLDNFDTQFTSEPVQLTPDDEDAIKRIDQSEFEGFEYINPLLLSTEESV
Particulars: at 10 µM.

Tyrosine-protein kinase HCK (Homo sapiens), sequence (P08631 2-526 limits assumed): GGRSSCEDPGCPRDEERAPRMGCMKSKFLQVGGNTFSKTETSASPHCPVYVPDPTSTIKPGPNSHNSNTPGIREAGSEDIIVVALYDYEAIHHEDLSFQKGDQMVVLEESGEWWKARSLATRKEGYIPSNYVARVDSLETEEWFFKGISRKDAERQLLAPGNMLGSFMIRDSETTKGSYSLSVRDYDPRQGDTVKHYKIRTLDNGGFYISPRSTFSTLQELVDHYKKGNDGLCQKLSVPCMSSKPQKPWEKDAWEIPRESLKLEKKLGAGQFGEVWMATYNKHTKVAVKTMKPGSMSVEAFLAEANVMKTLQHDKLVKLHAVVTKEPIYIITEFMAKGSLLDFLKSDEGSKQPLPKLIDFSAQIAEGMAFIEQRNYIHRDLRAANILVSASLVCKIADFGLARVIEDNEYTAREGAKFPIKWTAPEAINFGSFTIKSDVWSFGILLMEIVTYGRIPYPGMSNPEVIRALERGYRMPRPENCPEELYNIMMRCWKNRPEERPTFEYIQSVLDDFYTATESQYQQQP
Insulin-like growth factor 1 receptor (Homo sapiens), sequence (P08069 31-736 limits assumed): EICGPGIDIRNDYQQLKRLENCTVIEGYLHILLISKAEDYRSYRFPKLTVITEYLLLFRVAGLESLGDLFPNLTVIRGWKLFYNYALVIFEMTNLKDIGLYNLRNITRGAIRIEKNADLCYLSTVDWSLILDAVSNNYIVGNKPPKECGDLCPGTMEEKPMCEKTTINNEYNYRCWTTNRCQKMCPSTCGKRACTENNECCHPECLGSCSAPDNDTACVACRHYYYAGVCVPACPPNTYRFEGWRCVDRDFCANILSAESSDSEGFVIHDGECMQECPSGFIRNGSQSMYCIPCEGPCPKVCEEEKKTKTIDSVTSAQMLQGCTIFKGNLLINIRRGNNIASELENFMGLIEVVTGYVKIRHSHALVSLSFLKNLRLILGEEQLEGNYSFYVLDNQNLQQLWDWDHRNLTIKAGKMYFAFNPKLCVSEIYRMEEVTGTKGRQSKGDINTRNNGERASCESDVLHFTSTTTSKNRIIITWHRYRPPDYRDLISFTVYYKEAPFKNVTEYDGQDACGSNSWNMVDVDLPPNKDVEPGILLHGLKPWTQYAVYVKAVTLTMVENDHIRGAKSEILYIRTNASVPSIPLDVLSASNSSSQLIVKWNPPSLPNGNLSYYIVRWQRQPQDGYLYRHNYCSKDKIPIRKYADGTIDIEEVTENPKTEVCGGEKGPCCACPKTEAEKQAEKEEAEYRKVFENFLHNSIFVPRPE
Insulin-like growth factor 1 receptor (Homo sapiens), sequence (P08069 741-1367 limits assumed): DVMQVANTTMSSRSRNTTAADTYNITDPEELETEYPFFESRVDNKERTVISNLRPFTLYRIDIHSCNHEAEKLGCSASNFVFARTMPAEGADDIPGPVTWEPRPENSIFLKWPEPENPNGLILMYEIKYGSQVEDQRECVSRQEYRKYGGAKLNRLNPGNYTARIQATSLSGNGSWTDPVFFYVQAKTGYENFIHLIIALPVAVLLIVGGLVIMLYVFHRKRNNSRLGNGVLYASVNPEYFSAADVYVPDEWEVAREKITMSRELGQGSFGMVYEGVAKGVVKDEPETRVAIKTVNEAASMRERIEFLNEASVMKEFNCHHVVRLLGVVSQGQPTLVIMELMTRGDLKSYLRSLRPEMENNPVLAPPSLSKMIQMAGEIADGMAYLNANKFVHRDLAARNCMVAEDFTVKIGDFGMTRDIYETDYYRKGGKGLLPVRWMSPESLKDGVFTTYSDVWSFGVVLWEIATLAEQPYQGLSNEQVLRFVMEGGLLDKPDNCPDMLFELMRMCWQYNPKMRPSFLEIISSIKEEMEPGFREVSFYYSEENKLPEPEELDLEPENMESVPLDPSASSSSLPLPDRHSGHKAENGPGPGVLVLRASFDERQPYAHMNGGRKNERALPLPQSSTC

On to `N#C/C(=C\c1ccc(O)c(O)c1)C(=O)NCc1ccccc1`, for which the residual activity in assay [1] amounted to 48%; in [2], 78%; in assay [3], 70%; in [4] it was 102%; in assay [5], 80%; in [6] it was 144%. Besides, in assay [7], the residual activity was 65%.

As to `O=C(c1ccccc1)c1ccc(N2CCOCC2)cc1O`, the residual activity in assay [8] turned out to be 98%; in assay [1] it was 77%; in assay [2], 83%; in [3] it was 75%; in [5], 93%; in assay [6], 76%. Besides, the residual activity in assay [7] came out at 81%.

On to `COc1ccc(-c2cnc3c(-c4ccsc4)cnn3c2)cc1`, for which the residual activity in assay [8] came to 95%; in [1], 83%; in assay [2], 59%; in [3] it was 76%; in [6], 134%.

In the case of `O=C1Cc2c([nH]c3ccc([N+](=O)[O-])cc23)-c2ccccc2N1`, the residual activity in assay [2] came out at 41%; in [3], 28%; in assay [4] it was 81%; in assay [5], 81%; in assay [7], 123%.

Turning to `Nc1n[nH]c2nc3ccccc3nc12`, the residual activity in assay [8] stood at 96%; in [1], 41%; in assay [2], 75%; in [3] it was 60%; in assay [5] it was 88%; in [6], 121%. For the same compound, in [7], the residual activity amounted to 132%.

On to `CSc1nc(-c2ccc(F)cc2)c(-c2ccnc(NC(C)c3ccccc3)c2)[nH]1` (configuration not stated), for which the residual activity came to 85% in [2], 51% in assay [3], 102% in assay [4] and 86% in [5].

In the case of `Cn1sc(=O)n(Cc2ccccc2)c1=O`, the residual activity in [8] is 77%; in assay [2], 75%; in [3] it was 64%; in [4] it was 89%; in assay [5], 90%; in [6] it was 93%.

`CCOC(=O)c1c(C)[nH]c(/C=C2\C(=O)Nc3ccccc32)c1C`: the residual activity came out at 77% in [2]; 74% in assay [3]; 93% in assay [4]; 97% in [5]; 119% in [6].

With `O=C(Nc1nc2ccccc2n1CCN1CCOCC1)c1cccc([N+](=O)[O-])c1`, the residual activity in assay [3] was 77%.

As for `O=c1c(-c2ccc(F)cc2)c(-c2ccncc2)[nH]n1-c1ccc(Cl)cc1`, the residual activity in assay [1] was 75%; in assay [3] it was 61%; in assay [5] it was 81%; in assay [7] it was 73%.

For `COc1ccc(COc2ccc(Cc3cnc(N)nc3N)cc2OC)cc1`, the residual activity in assay [3] came out at 65%; in [6], 128%; in [7], 133%.

Regarding `Nc1ncnc2[nH]nc(Nc3ccc(F)cc3)c12`, the residual activity in assay [8] came out at 78%; in assay [1], 53%; in assay [2], 37%; in assay [3], 16%; in assay [4] it was 56%; in [5] it was 11%. Also, the residual activity worked out at 127% in assay [6], 94% in assay [7] and 98% in assay [9].

As to `NCCNc1ncc(C(N)=O)c(Nc2cccc(C(F)(F)F)c2)n1`, the residual activity worked out at 44% in assay [8]; 7% in assay [1]; 78% in assay [2]; 22% in assay [3]; 64% in assay [4]; 14% in [5]. Also, the residual activity in assay [6] was found to be 127%; in assay [9] it was 112%.

Take `COc1cc2ncnc(Nc3cccc(Cl)c3)c2cc1OC`: the residual activity in assay [2] was found to be 48%; in [3] it was 13%; in assay [4], 40%; in assay [5] it was 4%; in assay [6] it was 111%; in [9], 110%.
